Unmarked numbers belong to inactive results. Inconclusive results are not listed. Activity calls are given as the source filed them. Unless noted, calls follow the shape of the dose curve; as a rule, active = well fitted curve in either direction with a large enough effect (not every such curve was filed as active); inconclusive = small, poorly fitted or top-dose-only effect, or another doubt; inactive = flat fitted curve, though single readings scatter. Where only a bound is given, the exact number is not on record here.

Results on 14 compounds are retold here after PubChem BioAssay (NCATS).

Assay [1] in a line: AP1 Signaling Pathway (AID 357).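 Also: ME-180 reporter cells stimulated with EGF at its EC50 level; % is scaled to controls: 0 for no effect and ±100 for the full control effect.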 To be noted: ME-180 AP-1-bla reporter, EGF-induced, beta-lactamase ratio, 5 h; at 17.2 µM (top of the series). The essentials: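 In this screen, ME-180 cells in Opti-MEM with 0.5% dialyzed FBS received EC50 EGF and compound titrations for 5 h. AP-1 reporter beta-lactamase was detected via CCF4 ratio, giving AC50 for positive and negative modulators.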

A short description of assay [2]: NFAT Signaling Pathway (AID 444).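 Also: carbachol stimulus at about its EC50 of 1 µM final; % is scaled to controls: 0 for no effect and ±100 for the full control effect.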 Conditions: Jurkat NFAT-bla M1, carbachol, beta-lactamase ratio, 5 h; at 17.2 µM (top of the series). The essentials:
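Jurkat cells with NFAT-driven β-lactamase reporter and co-expressed M1 receptor, stimulated with carbachol (final 1 uM, ~EC50), compound titration, 5 h at 37 °C. CCF4 loaded 1 h at RT; 460/530 nm ratio gave %activity and AC50.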

A short description of assay [3]: Stat Signaling Pathway (AID 446).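 Also: ME-180 cervical cancer cells given 40 pM IL-6 alongside compound; SIE-controlled beta-lactamase reporter measured as 460/530 nm FRET emission ratio; % is scaled to controls: 0 for no effect and ±100 for the full control effect.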 Conditions: ME-180 (cervical carcinoma) SIE beta-lactamase reporter, IL-6 stimulated, 5 h; at 17.2 µM (top of the series). The essentials:
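FRET read-out (405 nm excitation, 460/530 nm emission) of a beta-lactamase reporter under a STAT-inducible element in ME-180 cervical carcinoma cells. Cells with compound receive 40 pM IL-6 for 5 h. Values are normalised to AC90 stimulation and AC90 JAK-inhibitor controls.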

In assay [4] the target is Cytochrome P450 1A2 (Homo sapiens) (UniProt P05177). As to the kind of experiment: p450-cyp1a2 (AID 410; calls by dose curve; also: potency is read from the fitted curve at half-maximal effect). Conditions: recombinant CYP1A2, luciferin-ME demethylation, luminescence; series mostly up to 25.6 µM. The essentials: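 Luminescent demethylation readout: Luciferin-ME (100uM, equal to Km) turned over by 20nM CYP1A2 for 60 min at room temperature after NADPH regeneration addition, following 10 min compound preincubation. Normalization used 57 uM furafylline as full inhibition.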
Cytochrome P450 1A2 (Homo sapiens), sequence (P05177 whole entry, looked up): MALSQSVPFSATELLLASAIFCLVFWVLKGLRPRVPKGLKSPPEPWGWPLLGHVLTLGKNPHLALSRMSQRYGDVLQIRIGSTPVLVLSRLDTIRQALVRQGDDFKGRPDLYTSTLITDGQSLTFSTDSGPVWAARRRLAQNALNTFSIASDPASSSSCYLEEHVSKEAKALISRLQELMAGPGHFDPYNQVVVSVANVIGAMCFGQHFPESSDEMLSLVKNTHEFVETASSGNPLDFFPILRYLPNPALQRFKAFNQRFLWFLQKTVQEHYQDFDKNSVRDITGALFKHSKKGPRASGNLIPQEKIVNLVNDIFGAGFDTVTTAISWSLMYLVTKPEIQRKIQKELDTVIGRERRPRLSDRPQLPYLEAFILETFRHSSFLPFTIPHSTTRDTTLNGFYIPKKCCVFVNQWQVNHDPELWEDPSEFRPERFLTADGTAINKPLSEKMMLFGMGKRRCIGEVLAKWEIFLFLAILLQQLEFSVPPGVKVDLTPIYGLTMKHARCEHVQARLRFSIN

Assay [5] concerns the target Mitogen-activated protein kinase 10 (Mus musculus) (UniProt Q61831). As to the kind of experiment: JNK3 AlphaScreen Assay (AID 530).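 Also: kinase came from lysate of stimulated human HepG2 cells; signal reports phosphorylation of biotinylated GST-cJun 1-79 at Ser73 with 10 µM ATP; % is scaled to controls: 0 for no effect and ±100 for the full control effect.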 To be noted: JNK3 lysate, c-Jun phosphorylation; series mostly up to 57.1 µM. The essentials: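 Activity was read by AlphaScreen after JNK3-containing HepG2 lysate (cytokine pre-activated) phosphorylated biotinylated GST-cJun with 10 uM ATP at room temperature. Phospho-Ser73 cJun antibody with Protein-A acceptor beads provided detection.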

The nature of assay [6]: Cell Viability - BJ (AID 421; calls by dose curve;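 also: potency is read from the fitted curve at half-maximal effect; cells exposed to compound for 40 hours at 37 °C before readout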). To be noted: BJ fibroblast viability, qHTS. The essentials: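 Cytotoxicity as drop in intracellular ATP (CellTiter-Glo, 20 min RT) after 40 hr compound exposure of BJ fibroblasts at 37 °C. Titrations scaled between DMSO and 100 uM tamoxifen, Hill-fitted for AC50.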
For orientation: qHTS replaces the single test concentration by a dilution series.

A short description of assay [7]: Cell Viability - Jurkat (AID 426;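 active = dose-dependent loss of cell ATP signal giving a full or clear fitted curve, ranked by lower potency value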; also: potency is read from the fitted curve at half-maximal effect). To be noted: qHTS. The essentials: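 Cytotoxicity taken as drop in cellular ATP (CellTiter-Glo luminescence, 20 min room temperature) after 40 hr, 37C treatment of 5000 Jurkat Clone E6-1 cells per well; concentration-response fitted with Hill equation for AC50.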
Assay [8] is described as follows: Cell Viability - Hek293 (AID 427;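 active = compounds whose dose-response curve shows a full or clear partial loss of cell viability, called from curve shape rather than a numeric limit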;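 also: potency is read from the fitted curve at half-maximal effect; cells exposed to compound for 40 hours at 37 °C before reading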). Conditions: qHTS. The essentials: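 Luminescent ATP content (CellTiter-Glo, 20 min at room temperature) was measured after a 40 hr, 37 °C compound exposure of HEK293 cells. AC50 values came from Hill-equation fits of qHTS concentration-response data normalized to DMSO and 100 uM tamoxifen.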
Assay [9] is described as follows: Cell Viability - HepG2 (AID 433; calls by dose curve; also: potency is read from the fitted curve at half-maximal effect). To be noted: qHTS. The essentials: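 HepG2 cells, 1500 per well, treated 40 hr at 37 °C in complete medium; viability from intracellular ATP by CellTiter-Glo luminescence. Normalized to DMSO and 100 uM tamoxifen; AC50 from Hill fit of qHTS concentration-response.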
Assay [10] can be described thus: Cell Viability - MRC5 (AID 434; calls by dose curve;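 also: potency is read from the fitted curve at half-maximal effect; potency reflects cytotoxicity seen as loss of intracellular ATP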). Conditions: MRC5 lung fibroblast viability, qHTS. The essentials:
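ATP luminescence read-out (CellTiter-Glo, 20 min RT) after 40 hr, 37 °C compound exposure of 1500 MRC5 cells/well. Data normalized to DMSO (basal) and 100 uM tamoxifen (100% inhibition); AC50 from standard Hill equation.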

Assay [11] is described as follows: Cell Viability - SK-N-SH (AID 435; calls by dose curve; also: potency is read from the fitted curve at half-maximal effect). Conditions: SK-N-SH neuroblastoma cell viability qHTS. The essentials: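 SK-N-SH neuroblastoma cells (1500/well) treated 40 h at 37 °C in complete medium; viability read as cellular ATP by CellTiter-Glo luminescence. Normalized to DMSO and 100 uM tamoxifen; AC50 from Hill fits of qHTS concentration-response.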
The nature of assay [12]: Cell Viability - HUV-EC-C (AID 542; active = well fitted curve in the direction sought with a large enough effect; an effect the other way counts as inactive or inconclusive; also: nearly all actives have a fitted effect of over 35% in size; also: potency is read from the fitted curve at half-maximal effect). To be noted: HUV-EC-C endothelial cell viability, qHTS; series mostly up to 92.2 µM. The essentials: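 CellTiter-Glo luminescence measured ATP loss in HUV-EC-C cells (1000/well) after 40 hr compound exposure at 37 °C, in complete culture medium. Concentration-response data were Hill-fitted to give AC50.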
Assay [13] can be described thus: Cell Viability - H-4-II-E (AID 543; active = well fitted curve in the direction sought with a large enough effect; an effect the other way counts as inactive or inconclusive; also: nearly all actives have a fitted effect of over 35% in size; also: potency is read from the fitted curve at half-maximal effect). Conditions: H-4-II-E rat hepatoma viability; series mostly up to 92.2 µM. The essentials: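 CellTiter-Glo luminescence (intracellular ATP) measured after 40 h compound exposure at 37 °C in H-4-II-E rat hepatoma cells seeded at 1500/well. Values are AC50s fitted with the standard Hill equation.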
A short description of assay [14]: Cell Viability - SH-SY5Y (AID 544; active = well fitted curve in the direction sought with a large enough effect; an effect the other way counts as inactive or inconclusive; also: nearly all actives have a fitted effect of over 55% in size; also: potency is read from the fitted curve at half-maximal effect). Conditions: SH-SY5Y neuroblastoma cell viability; series mostly up to 92.2 µM. The essentials:
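Cytotoxicity measured via ATP-dependent luciferase luminescence (CellTiter-Glo) following 40 h, 37 °C exposure of 1500 SH-SY5Y cells per well. Concentration-response data were fitted with the standard Hill equation to give AC50.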

Assay [15] in a line: Cell Viability - Renal Proximal Tubule (AID 545; active = well fitted curve in the direction sought with a large enough effect; an effect the other way counts as inactive or inconclusive; also: nearly all actives have a fitted effect of over 40% in size; also: potency is read from the fitted curve at half-maximal effect;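 as to activity change, negative = cytotoxicity: 0% = DMSO only and -100% = 100 µM tamoxifen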). To be noted: renal proximal tubule cells viability, primary cells of rat origin; series mostly up to 91.7 µM. The essentials: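 Rat renal proximal tubule primary cells, 1000/well, exposed to compounds for 40 hr at 37 °C in complete medium; cellular ATP read by CellTiter-Glo luminescence. AC50 from concentration-response fitted with standard Hill equation.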

A short description of assay [16]: Cell Viability - NIH 3T3 (AID 541; active = well fitted curve in the direction sought with a large enough effect; an effect the other way counts as inactive or inconclusive; also: nearly all actives have a fitted effect of over 25% in size; also: potency is read from the fitted curve at half-maximal effect;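 as to activity change, negative = cytotoxicity: plate controls were DMSO alone for no effect and tamoxifen positive control for full effect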). To be noted: NIH 3T3 cell viability, qHTS; activity change, negative = cytotoxicity: at 92.2 µM (top of the series). The essentials:
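Intracellular ATP (CellTiter-Glo luminescence, 20 min at room temperature) measured after 40 hr compound exposure at 37 °C of 1000 NIH 3T3 mouse fibroblasts/well in complete medium; AC50 derived by Hill-equation modelling of qHTS concentration-response curves.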

Assay [17] can be described thus: Cell Viability - Mesenchymal (AID 546; active = well fitted curve in the direction sought with a large enough effect; an effect the other way counts as inactive or inconclusive;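 also: cells exposed to compound for 40 hours before reading; 0% = DMSO only and -100% = 100 µM tamoxifen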). To be noted: mesenchymal cells viability, qHTS; series mostly up to 91.7 µM. The essentials: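 Human renal mesenchymal cells (glomerulus-derived), 1000 cells/well, 5 hr 37 °C pre-incubation; compound 40 hr, 37 °C; CellTiter-Glo, 20 min RT; luminescence; AC50 via Hill equation.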
Assay [18] has as its target Glucocorticoid receptor (Homo sapiens) (UniProt P04150). The assay is described as follows: GR-GFP Redistribution (AID 450;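 active = compounds whose dose series gives a full or clear partial fitted curve of increased nuclear translocation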; also: potency is read from the fitted curve at half-maximal effect). Conditions: U2OS GR-GFP nuclear translocation, laser cytometry, 2 h.
The target is the same in assay [19]. The assay is described as follows: GR-EFC Redistribution (AID 451; calls by dose curve; also: potency is read from the fitted curve at half-maximal effect). Conditions: CHO-K1 GR-EFC translocation, beta-gal luminescence, 2 h. The essentials: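 CHO-K1 cells expressing nuclear EA and GR-ED fragments of b-gal; compounds titrated up to 46 uM final, 2 h at 37 C. GR nuclear translocation read as complemented b-gal luminescence after 1 h RT detection.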

Glucocorticoid receptor (Homo sapiens), sequence (P04150 whole entry, looked up, the tested form may be a part): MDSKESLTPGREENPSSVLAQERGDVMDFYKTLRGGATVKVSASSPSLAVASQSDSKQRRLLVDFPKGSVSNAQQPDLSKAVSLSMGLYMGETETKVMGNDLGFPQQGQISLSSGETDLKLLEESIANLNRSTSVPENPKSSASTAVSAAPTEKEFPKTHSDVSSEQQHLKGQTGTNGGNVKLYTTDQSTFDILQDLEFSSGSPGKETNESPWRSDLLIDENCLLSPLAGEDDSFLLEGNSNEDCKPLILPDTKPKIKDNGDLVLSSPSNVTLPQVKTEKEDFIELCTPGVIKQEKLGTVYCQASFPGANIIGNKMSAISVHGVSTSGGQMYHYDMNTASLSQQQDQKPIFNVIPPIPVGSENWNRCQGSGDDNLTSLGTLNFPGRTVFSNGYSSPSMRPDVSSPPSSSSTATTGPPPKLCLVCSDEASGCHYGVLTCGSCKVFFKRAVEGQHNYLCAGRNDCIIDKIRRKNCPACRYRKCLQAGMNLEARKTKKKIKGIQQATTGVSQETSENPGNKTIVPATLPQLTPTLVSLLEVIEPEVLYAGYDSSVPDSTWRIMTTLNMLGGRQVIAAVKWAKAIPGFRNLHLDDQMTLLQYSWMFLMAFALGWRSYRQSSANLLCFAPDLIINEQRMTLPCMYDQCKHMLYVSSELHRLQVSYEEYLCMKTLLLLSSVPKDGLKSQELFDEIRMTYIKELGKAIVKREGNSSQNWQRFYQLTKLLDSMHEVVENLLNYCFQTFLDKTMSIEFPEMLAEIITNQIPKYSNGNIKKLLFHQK

As to `C[C@@H]1C[C@H]2[C@@H]3C[C@H](F)C4=CC(=O)C=C[C@]4(C)[C@@]3(F)[C@@H](O)C[C@]2(C)[C@@]1(O)C(=O)CO`, the activity change, negative = inhibition in assay [1] was -11.1%; in assay [2], -28.6%. Moreover, the activity, negative = inhibition in assay [3] is -0.0687%.
As for `CCCCN1CCCC[C@H]1C(=O)Nc1c(C)cccc1C`, the activity change, negative = inhibition was 0.542% in [1] and 3.05% in assay [2]. For the same compound, the Potency in [4] was 5.01 µM (active). The activity, negative = inhibition in assay [3] was 1.67%. The Potency entry in assay [5] was “inactive”.
Regarding `CN1[C@@H]2CC(OC(=O)[C@H](CO)c3ccccc3)C[C@H]1[C@@H]1O[C@@H]12` (stereo partly specified), the activity change, negative = inhibition was -6.51% in assay [1] and -78.1% (active) in [2]. Further, the activity, negative = inhibition in assay [3] is 3.51%.
Consider `Cc1c(O)cccc1C(=O)N[C@@H](CSc1ccccc1)[C@H](O)CN1C[C@H]2CCCC[C@H]2C[C@H]1C(=O)NC(C)(C)C`, for which the Potency in assay [6] is 25.2 µM (active); in [7] it was 31.8 µM (active); in assay [8], 24.4 µM (active); in assay [9] it was 24.6 µM (active); in assay [10], 31.7 µM (active); in [11], 24.5 µM (active). The Potency in assay [12] was 31.6 µM (active); in [13], 31.6 µM (active); in [14], 1.26 µM (active); in assay [15], 31.6 µM (active). Besides, in [5], the Potency result was “inactive”.
As to `O=C(O)CN1C(=O)c2cccc3cccc(c23)C1=O`, in assay [5], the Potency entry is “inactive”.
`O=C1c2c(O)cccc2Cc2cccc(O)c21`: the Potency in assay [6], in [7], in assay [8], in [9], in assay [10] and in assay [11] was > 92 µM throughout. The Potency entry in assay [5], in assay [12], in assay [13], in assay [14] and in assay [15] was “inactive” in each case.
For `[Cl][In]([Cl])[Cl]`, the Potency in [6], in assay [7], in assay [8], in assay [9], in [10] and in assay [11] was > 92 µM throughout. Also, the Potency entry in assay [16], in assay [12], in assay [13], in [14] and in [15] was “inactive” each time. Moreover, the outcome in assay [17] was inactive.
Take `C[C@H](N)[C@H](O)c1cccc(O)c1`: the results for the activity change, negative = inhibition in assay [1] and in [2] were 2.95% and -4.86%, respectively. Moreover, the activity, negative = inhibition in assay [3] was 4.65%. Further, the Potency in assay [18] and in [19] was > 20.6 µM each time. Moreover, the Potency entry in assay [5] was “inactive”.
For `CC(=O)OCC(=O)[C@@]1(O)CC[C@H]2[C@@H]3CCC4=CC(=O)CC[C@]4(C)[C@H]3C(=O)C[C@@]21C`, in assay [1], the activity change, negative = inhibition is 0.362%. Further, in assay [3], the activity, negative = inhibition was 11.3%.
`CCCCOc1cc(C(=O)OCCN(CC)CC)ccc1N`: the activity change, negative = inhibition in assay [1] is -0.742%. Further, the activity, negative = inhibition in [3] is -0.0669%. For the same compound, the Potency in assay [18] and in assay [19] was > 20.6 µM each time. The Potency entry in [5] is “inactive”.
With `CCC(=O)c1ccc(O)cc1`, the activity change, negative = inhibition in assay [1] is -4.26%; in assay [2] it was -1.37%. The activity, negative = inhibition in [3] is -0.905%. For the same compound, the Potency in [18] was > 20.6 µM.
Turning to `Cc1ncc([N+](=O)[O-])n1CC(O)CCl` (stereo unspecified), the results for the activity change, negative = inhibition in [1] and in [2] were 0.517% and -27.2%, respectively. Further, in assay [3], the activity, negative = inhibition was 0.729%. The Potency in assay [18] was > 20.6 µM.
Take `NC(=O)c1ncn([C@@H]2O[C@H](CO)[C@@H](O)[C@H]2O)n1`: the Potency was > 92 µM in assay [6]; > 92 µM in assay [7]; > 92 µM in [9]; > 92 µM in assay [10]; > 92 µM in [11]; 25.1 µM (active) in assay [16]. The Potency in assay [14] was 31.6 µM (active). The Potency entry in [5], in [12] and in [15] was “inactive” throughout. Moreover, in assay [17], the compound was called inactive.
As to `CC1(C)[C@@H]2CC[C@@]1(C)C(=O)C2`, the Potency in assay [6], in assay [7], in assay [8], in [9], in assay [10] and in assay [11] was > 92 µM each time. The Potency result in [5], in assay [16], in assay [12], in assay [13], in assay [14] and in [15] was “inactive” throughout. Besides, the outcome in assay [17] was inactive.
